In all, about 9,900 sequences were measured (“r (bound/input frequency ratio)”: median about 0.7, highest 2% from about 6.5 on). The sample holds the highest values, similar sequences and a random draw of the others, so the mix is not that of the screen.

The labels stand for the following.
B1: ENSMUSG00000043670.145|Diras1 (ssRNA)
RNA: GGGAGUUCUACAGUCCGACGAUCGCUUCGAUAUCCGCAUGCUAUCAGGGGAGGCACACUGGAACCCUGAACUUGGAGUGUGGAGUGGCUGCCUGGACACUGCCCACCUGGACACCAGCCUUCUGCUGAGAUAGAGACCUUGGCACAGUGGCACCUCGACAGCCACCCCGACUGGGGGUUUGGGGUGCUGAGGGUGGGGUGCCCAGCUGAGAGUCUAUCAGCAAAGUCCCUGUGUGCGGUGAUAGGACUAGUGGCUGCUGCCCUAGGGCUCUGACAGAAUCUGAGCCUCUUUGCUGGUCAUGUGCUCUUGCGGUCGCACUAGUGUGGAAUUCUCGGGUGUCAAGG
B2: ENSMUSG00000022095.153|Fam160b2|110:114 (ssRNA)
RNA: GGGAGUUCUACAGUCCGACGAUCGCUUCGAUAUCCGCAUGCUAGACUAUAGGAACUCAAGGUACAGAUGGGACAGGGCACCCCAACUCCAAACCCCAGAAGCCUAGUGAGGCUAGGCCGAGACACAAGCAGAUAGCUCUGGCAUUGUUCUUCCAUACUCCUCCAUGGCUGGGGCUGCUACCUCACCCGGCCUGAAUCUGUCUCAACCUGCAAGAGCACUCGGGCGGCGCCAGGCAUUACCUCACAACAGGCCUGCAGUUGUUGGCUUCCCUCCUGGGCAAGGAGGAGCAGGCCAGAGCCCCUUCUCUUGCGGUCGCACUAGUGUGGAAUUCUCGGGUGUCAAGG
B3: ENSMUSG00000042529.77|Kcnj12|96:100 (ssRNA)
RNA: GGGAGUUCUACAGUCCGACGAUCGCUUCGAUAUCCGCAUGCUAACAAACAAAAACAAACAAACAAACAAUCAAAAAAAAAACCCACCCCACAAAACACAAGAAAACAUUAACAGGUGGUUCAAUUUUUAAAAUUCCUGCACACGGGACAGUUGGAAUUCUACUCAGCGCUGCCAGGCAAGCAGCUGGACGGAGAACCCUGAGGGUUCUCAGAGGUCUGUUUUCUCCCUCACGUGGGCCAGGGCCUUAAGCGAGUUGUCAUGCUUAAGGAUGAAUCAGGCUGCUUGUGACCAUGUUAACGAUUCCUCUUGCGGUCGCACUAGUGUGGAAUUCUCGGGUGUCAAGG
B4: ENSMUSG00000090935.460|Synj2bp (ssRNA)
RNA: GGGAGUUCUACAGUCCGACGAUCGCUUCGAUAUCCGCAUGCUACACAACCAGUAAGAAAAAUAUUGCCAUCCAAAACAGAGCACAGUGCAGCAACAUAGAAGAUAAGCAGAUAACCAGCAAGUAUUGUAAGGAGUUCAGAAAAGGAAAGCCAUCGUGUAGUGGCAUCAGGGGAGAAUGGAAAGGAAAGUCUAGAACAGUCCAGUGAUACUUUACCUCUGGGAAAACUCUUGAUACAGGGAGACAUUUGCUUUAAACAAUCUUCACAUAACUAAGCCAUUCAGUACUUUUUGAAACUGACUUAGCUCUUGCGGUCGCACUAGUGUGGAAUUCUCGGGUGUCAAGG
B5: ENSMUSG00000061578.947|Ksr2 (ssRNA)
RNA: GGGAGUUCUACAGUCCGACGAUCGCUUCGAUAUCCGCAUGCUAAAGACUGCAUGUUAACGCUCCUGCCACUGUUGCCCCUUCCUUUACCCUUGGCAGACAUUGCUAAUCAAUCUCAGCACAGUUUCCAACCACAGUCAUAGAACAUUUGCCACAAAGGCCCUGGAUGUGACUAUAUGUGCUGAGAAGGGAAGGUAGUUUUCCCCCAGAAAGUCCCUUCUAAUAAACAUUGAUGACUUUAGAAUCCAUGACUCAGAAUUUUCCAGAGACCCAAUCCCUCGGGGUCCACUUAGUGAUGGGACCAUCUCUUGCGGUCGCACUAGUGUGGAAUUCUCGGGUGUCAAGG
B6: ENSMUSG00000090935.28|Synj2bp|72:76;256:260 (ssRNA)
RNA: GGGAGUUCUACAGUCCGACGAUCGCUUCGAUAUCCGCAUGCUAGUAAAUGGCCAAGAUCUGAAGAACCUGCUGCACCAAGAUGCUGUAGACCUCUUCCGUAAUGCGGGAUGUGCACACACCCUGAGAGUACAGCACAGGUUACCAGUGCAGAAUGGACCUAUAGUACAUCGAGGUGAAGGAGAGCCAAGUGGAGUUCCUGUAGCUAUGGUGCUGCUACCAGUGUUUGCCCUCACCAUGGUAGCAGUUUGGGCCUUCGUGAGAUACCGAAAGCAGCUUUGAAAUGCUUGCUGUCUUCCACACACCUCUUGCGGUCGCACUAGUGUGGAAUUCUCGGGUGUCAAGG
B7: ENSMUSG00000042529.254|Kcnj12 (ssRNA)
RNA: GGGAGUUCUACAGUCCGACGAUCGCUUCGAUAUCCGCAUGCUAUUCCCCUAGGACCCGCUGCAGAGGCAUGGGCUCCUCUGUGGUCCUGGCCAGACCUCUGCCCCCAAAUCUCACUGACUGUUCUAGCCUUGGCCUUGGGGCCUAAGGGUGCAUUCAGCCUGGGUGUGCUUACCUGCCACUCACCUCUCUAUCUAGUUGUCGAGUCUAGGGAAGGGCAGAGGGUGGGUCCUGGCCACUGGGUGCCACUGUGGGAGCCGGGGCACCUGUCAUUCUUUCUGAGUAGGUGGGCCUGUAUCCAGAGCCUCUUGCGGUCGCACUAGUGUGGAAUUCUCGGGUGUCAAGG
B8: ENSMUSG00000061578.312|Ksr2 (ssRNA)
RNA: GGGAGUUCUACAGUCCGACGAUCGCUUCGAUAUCCGCAUGCUACCAGGGAGGGCUGAAGCUCUGGGACCCUGAAGUGUCCCCCGGGAACUGGGACUCACUCAUCUUCUCCUGUUUGUAGCUCAAUGACCCAGUGGGUCACAGUUCUAGGCGCUCCAAGGAAGCCAGGGGAGGGGGACUCCUCAGGAAGGAGUGACCAGUCACCUGCCUCCCAGGGUUCUGCCUUGCCCUUAAGCUAGGGUCCUUCAAGCAUCCACAGACUUAGAGUGUGGUGGUAACAUGCUUGUAAUCCUGGCACUCUGGAGCUCUUGCGGUCGCACUAGUGUGGAAUUCUCGGGUGUCAAGG
B9: ENSMUSG00000029636.114|Wasf3 (ssRNA)
RNA: GGGAGUUCUACAGUCCGACGAUCGCUUCGAUAUCCGCAUGCUAGCGGCCAUUUUUAUGAGGGGAGCCCUGUGGGUACUCAUGUGGAAAGUGCCCACUGACUUUGGCAGAUGGAGUUCACUUUCAUGGCUAGCCCUGAUAGCGUUGGGCACCAGUUAGCCAGGCCAUGUUCAAGCUGCCUAGAGUCUGCAGAGCUUGCAUGGCAGAGCGGCCGCAUCUGGUUCCCUCCUACUCCACCCAGUGGAAAAGAGACCUCCACGUUUUAUUUUCUGGGAUCCCUGCUCCUCUGUUCACCAGGGAGUGAGCUCUUGCGGUCGCACUAGUGUGGAAUUCUCGGGUGUCAAGG

Chain of TDP-43 (Q13148 whole entry): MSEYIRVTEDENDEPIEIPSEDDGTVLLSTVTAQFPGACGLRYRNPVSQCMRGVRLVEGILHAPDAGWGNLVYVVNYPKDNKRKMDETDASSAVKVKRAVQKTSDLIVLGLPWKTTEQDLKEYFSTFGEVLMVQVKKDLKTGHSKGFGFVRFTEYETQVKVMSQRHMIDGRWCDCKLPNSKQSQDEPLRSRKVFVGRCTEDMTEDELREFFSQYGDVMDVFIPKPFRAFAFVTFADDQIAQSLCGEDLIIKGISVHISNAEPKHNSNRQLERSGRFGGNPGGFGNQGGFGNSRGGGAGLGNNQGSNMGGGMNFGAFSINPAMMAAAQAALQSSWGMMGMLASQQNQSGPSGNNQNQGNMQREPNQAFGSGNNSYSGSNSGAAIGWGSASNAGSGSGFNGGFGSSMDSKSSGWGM

The test addresses TDP-43 (Homo sapiens, UniProt Q13148 1-414). The test can be described thus: RNA Bind-n-Seq with designed 260-mer pool; 25 mM Tris-HCl, 150 mM KCl, 3 mM MgCl2, BSA (printed 500 mg/mL), 20 units/mL SUPERase IN; pH not stated; 500 nM RNA pool, 1 h, 4 C; TDP-43 5, 50, 500 nM; high values mean tight binding. The settings on record: protein: recombinant; tags: SBP (GST cleaved off with PreScission; pGEX-GST-SBP). An outline of the steps:
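For each oligo, R gives binding as its mapped-read-normalized abundance after pulldown divided by its abundance in input. Bead-captured SBP-tagged TDP-43 (5, 50 or 500 nM) was incubated with 500 nM of an in vitro-transcribed 260-nt 3′ UTR oligo pool for 1 h at 4 °C in 25 mM Tris-HCl, 150 mM KCl, 3 mM MgCl2, BSA and SUPERase IN on streptavidin beads. Washed, biotin-eluted RNA was reverse transcribed, PCR-amplified and sequenced.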
Take B1: the binding signal was 0.713 R (bound/input frequency ratio).
The same measure for B2: 1.53 R (bound/input frequency ratio).
Consider B3, for which the binding signal was 1.63 R (bound/input frequency ratio).
Regarding B4, the binding signal was 0.396 R (bound/input frequency ratio).
The same measure for B5: 0.693 R (bound/input frequency ratio).
The value for B6 was 1.49 R (bound/input frequency ratio); that for B7 was 0.966 R (bound/input frequency ratio).
The same measure for B8: 0.535 R (bound/input frequency ratio).
On to B9, for which the binding signal was 0.753 R (bound/input frequency ratio).

Source of the values: paper PMC12864922, “TDP-43 directly inhibits mRNA accumulation in neurites through modulation of mRNA stability”.
